From PubChem BioAssay AID624040 (The Scripps Research Institute Molecular Screening Center, 2012) come the findings set out here.

Among all 360,000 compounds or so, about 2,100 (0.58%) were called active.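 How the source made its calls: active means inhibition above a per-plate cutoff, the mean of that plate's test compounds plus 3 SD (cut at about 27% in these data); inactive means the rest.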 The list comes from a sample in which actives are over-represented; it also holds similar structures and randomly drawn compounds.

The target of this assay is Muscarinic acetylcholine receptor M5 (Homo sapiens) (UniProt P08912). The assay is described as follows: CHRM5 blockers of acetylcholine calcium response – CHO cells, Fluo-8 calcium fluorescence, primary screen (AID 624040).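 Further: 0% = acetylcholine EC80 with DMSO and 100% = DMSO without agonist.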 Particulars: CHO-hM5 cells, ACh EC80, at 3 µM, active compounds read high.
Muscarinic acetylcholine receptor M5 (Homo sapiens), sequence (P08912 whole entry, looked up): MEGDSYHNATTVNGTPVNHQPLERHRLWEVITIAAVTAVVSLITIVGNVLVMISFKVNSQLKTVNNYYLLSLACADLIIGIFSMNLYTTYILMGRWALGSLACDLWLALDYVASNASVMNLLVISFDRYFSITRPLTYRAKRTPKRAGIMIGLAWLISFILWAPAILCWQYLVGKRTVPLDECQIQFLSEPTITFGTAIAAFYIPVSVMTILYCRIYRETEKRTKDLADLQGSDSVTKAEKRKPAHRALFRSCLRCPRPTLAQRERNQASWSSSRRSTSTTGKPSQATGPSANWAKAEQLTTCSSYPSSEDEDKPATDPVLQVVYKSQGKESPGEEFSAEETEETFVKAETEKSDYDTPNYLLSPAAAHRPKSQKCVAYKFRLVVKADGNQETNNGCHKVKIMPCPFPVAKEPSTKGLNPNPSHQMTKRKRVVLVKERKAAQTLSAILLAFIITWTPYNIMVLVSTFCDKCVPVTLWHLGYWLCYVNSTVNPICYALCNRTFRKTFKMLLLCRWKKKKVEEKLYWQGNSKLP
Consider `CC[N+]1(C)CCCC(OC(=O)C(O)(c2ccccc2)c2ccccc2)C1` (stereo not given), for which the inhibition was 98.3% (active).
As for `CC1CCCN1CCC(C(N)=O)(c1ccccc1)c1ccccc1` (stereo not given), the inhibition is 99.5% (active).
Next, `Oc1cc2c(cc1CN1CCN(c3ccccc3)CC1)OCO2`: 15.7% (inactive); `COC(=O)C[C@H]1CC[C@H]2NC[C@@H](O)COC[C@@H]2O1`: 7.66% (inactive); `COC1=CC=C2[C@H]3Cc4ccc(OC)c5c4[C@@]2(CCN3C)C1O5` (stereo not given in full): -5.74% (inactive).
In the case of `CCCC(C)n1[nH]c(=O)c2c1NC(=O)CSC2c1ccc(OC)c(OC)c1` (stereo not given), the inhibition is 7.43% (inactive).
As for `O=c1c2ccccc2nc(/C=C/c2ccco2)n1-c1ccccc1O`, the inhibition was 3.76% (inactive).
As for `CCCCCCCCCCCCn1ccc(=N)cc1`, the inhibition is 33.9% (active).
Next, `COc1ccc2c(c1O)-c1cccc3c1[C@@H](C2)N(C)CC3`: -4.83% (inactive); `COc1ccc(C2C=C(C)Oc3c2c(=O)oc2ccccc32)cc1OC` (stereo not given): 2.6% (inactive); `CNC(=S)N/N=C1\C2CN3CCN(C2)CC1(c1ccccc1)C3`: 3.28% (inactive).
`CCCC[N+]1(C)C2CC(OC(=O)C(CO)c3ccccc3)CC1C1OC12` (stereo not given): the inhibition was 73.3% (active).
Take `CCn1cc(CN2CCCC(C(=O)c3cccc(C(F)(F)F)c3)C2)cn1` (stereo not given): the inhibition was 12.4% (inactive).
Turning to `Nc1ccc(C(=O)N/N=C2/CN3CCC2CC3)cc1`, the inhibition is 6.34% (inactive).
Consider `O=C(Cc1ccccc1)N1CCN(C2CCCCCC2)CC1`, for which the inhibition is 0.09% (inactive).
As for `Cc1ccc(-c2nn(CCC#N)cc2C(=O)O)cc1C`, the inhibition was 1.31% (inactive).
Turning to `CC1C2Cn3c(nc4ccccc43)C1N(C)O2` (stereo not given), the inhibition is 0.97% (inactive).
Consider `CCOC(=O)C1(c2ccccc2)CCN(CC(O)c2ccc(NC(C)=O)cc2)CC1` (stereo not given), for which the inhibition was 11.2% (inactive).
With `Cc1ncoc1C(=O)NCC1=C(c2cccc3ccccc23)C[C@@H]2CC[C@H]1N2Cc1ccco1`, the inhibition is -3.17% (inactive).
On to `CC1CCCCN1Cc1cccnc1` (stereo not given), for which the inhibition is 12.5% (inactive).
